# Compound activity from PubChem BioAssay.
# TCR activator = activators of T cell receptors; primary human leukocytes, anti-CD3, IL-2 HTRF, 48 h; Potency, µM (series often up to 9.22 µM), most hits filed as activators; 330,000 tested, under 10 active; AID 504894
#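 Human primary leukocytes + a-CD3 beads + cpd, 48 hr; IL-2 in supernatant by HTRF (ex 320nm / em 665nm). No co-stimulatory signal supplied.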
# A549 tox-1 = kills or reduces viability of A549 cells in Nrf2 counter-screen | A549 ARE-Fluc cells, CellTiter-Fluor viability, 18-24 h | Potency, µM (series often up to 46 µM), usual class: inhibitors | actives 0.16% (n = 390,000) | AID 504648
#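 A549 ARE_Fluc cells in 5% FBS OPTI-MEM were exposed to compounds in concentration-response for 18-24 h at 37 deg C. Viability was read by CellTiter-Fluor fluorescence (Ex 405/Em 525) after 30 min, before the luciferase read.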
# Nrf2 ARE act = activators of Nrf2 (ARE) signaling; actives 0.31% (n = 410,000); AREc32 ARE-luciferase reporter (MCF7-derived line), luminescence, 24 h; Potency, µM (series often up to 46.1 µM), most hits filed as activators; also: nearly all actives have a fitted effect of over 65% in size
#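 Each well held 1000 AREc32 cells, which were incubated with compound for 24 hr at 37 deg C after overnight attachment, and ARE reporter activity was quantified by firefly luciferase luminescence.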
# A-T KAP1 phos = potential ataxia-telangiectasia treatment | F2112 A-T fibroblasts, KAP-1 phosphorylation AlphaLISA; neocarzinostatin DNA damage 30 min before lysis | actives 0.19% (n = 320,000) | AID 485349 | Potency, µM (series often up to 57.5 µM), usual class: activators; also: nearly all actives have a fitted effect of over 45% in size
#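 hTERT-immortalized A-T patient fibroblasts (F2112), 500 cells/well in OPTI-MEM, 1% FBS, got compounds for 60 min, then NCS for 30 min at 37C. Lysates were then assayed for phospho-KAP-1 by AlphaLISA (anti-pKAP1 donor, anti-KAP1 acceptor beads), 6 hr at 25C.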
# CCT modulator = cytosolic chaperonin activity modulation | actives 0.3% (n = 360,000) | AID 651819 | activity change, % (test concentration not listed), hits read low | purified chaperonin ATPase assay, HTRF ADP detection, 30 min; in the data active = activity change below about -30%
#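 Enzyme 40 or 20 nM (batch-dependent) in Tris pH 7.4/KCl/MgCl2/DTT; cpd 76 uM single point; ATP 10 uM; 30 min 37 °C; Transcreener ADP HTRF detection, 30 min RT; ratio 665/615.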
# Nrf2 block = Nrf2 pathway inhibition; A549 ARE-Fluc reporter, luciferase luminescence, 18-24 h; Potency, µM (doses to about 46 µM), usual class: inhibitors; actives 2.1% (n = 360,000); also: nearly all actives have a fitted effect of over 60% in size
#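 Two sequential reads on A549 ARE_Fluc cells exposed to compound for 18-24 h: a CellTiter-Fluor fluorescence read for viability, then a luciferase luminescence read for Nrf2/ARE activity.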
# FLuc counter 3 = counter-screen for Nrf2 inhibitors: firefly luciferase enzyme inhibition; shares compounds with Nrf2 block; purified firefly luciferase, luminescence inhibition; Potency, µM (highest dose often 57.5 µM), most hits filed as inhibitors; actives 4% (n = 1,400); AID 720522; also: nearly all actives have a fitted effect of over 65% in size
# Target sequence (P08659 whole entry, looked up): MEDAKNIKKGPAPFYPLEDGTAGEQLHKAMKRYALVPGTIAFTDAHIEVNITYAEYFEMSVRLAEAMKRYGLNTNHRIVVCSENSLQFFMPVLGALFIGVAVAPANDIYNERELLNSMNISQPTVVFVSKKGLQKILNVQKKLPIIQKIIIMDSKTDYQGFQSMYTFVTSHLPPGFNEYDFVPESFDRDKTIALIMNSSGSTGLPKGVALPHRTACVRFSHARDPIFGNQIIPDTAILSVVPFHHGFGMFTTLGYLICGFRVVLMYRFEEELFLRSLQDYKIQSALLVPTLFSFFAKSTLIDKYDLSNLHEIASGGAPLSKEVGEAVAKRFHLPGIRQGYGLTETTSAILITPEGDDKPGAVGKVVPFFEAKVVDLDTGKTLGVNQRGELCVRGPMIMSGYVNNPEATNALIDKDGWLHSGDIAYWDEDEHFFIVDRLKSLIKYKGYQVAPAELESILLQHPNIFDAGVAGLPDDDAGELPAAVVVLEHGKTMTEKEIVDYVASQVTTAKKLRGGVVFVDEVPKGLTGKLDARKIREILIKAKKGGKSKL
# A549 tox-2 = toxic to A549 ARE-Fluc cells in Nrf2 counterscreen; shares compounds with Nrf2 block; A549 ARE-Fluc cells, cytotoxicity counterscreen; Potency, µM (highest dose often 46.1 µM), hits mostly inhibitors; actives 2% (n = 1,400);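 also: cells exposed to compounds for 18 to 24 hours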
# ARE-Fluc inh = confirmation of Nrf2 inhibitors in A549 ARE reporter cells. A549 ARE-firefly luciferase reporter, luminescence. Potency, µM (series often up to 46.1 µM), usual class: inhibitors. actives 74% (n = 1,400). shares compounds with Nrf2 block; also: nearly all actives have a fitted effect of over 65% in size
# Numbers stand for hits; - = inactive; ? = inconclusive; . = not tested or not shown; [ ] = another dose, or the depositor's remark. The list is not random: actives were taken first. Their share in the collection is about 2.6%. Unless noted, calls follow the shape of the dose curve; as a rule, active = well fitted curve in the direction sought with a large enough effect; inconclusive = small, poorly fitted or top-dose-only effect, or another doubt; inactive = no such curve, though single readings can be large; an effect the other way counts as inactive or inconclusive.
SMILES,TCR activator,A549 tox-1,Nrf2 ARE act,A-T KAP1 phos,CCT modulator,Nrf2 block,others
CCn1c(SCC(=O)N/N=C\c2ccccc2OCC(=O)O)nnc1-c1ccc(Cl)cc1,-,-,-,-,-,-,
COc1cc(C(C(=O)NC2CCCC2)N(C(=O)c2snc(C(N)=O)c2N)C2CCCC2)cc(OC)c1OC (stereo not given),-,-,-,-,-,-,
CCOC(=O)N1CCC(NC(=O)c2cc(C(=O)Nc3cccc(C(F)(F)F)c3)ccc2CO)CC1,-,?,-,-,-,5.8µM,FLuc counter 3=-;A549 tox-2=-;ARE-Fluc inh=16.4µM
Cc1cc(C)c(S(=O)(=O)Nc2cccc3cccnc23)c(C)c1,.,-,.,.,.,2.91µM,FLuc counter 3=-;A549 tox-2=-;ARE-Fluc inh=16.4µM
O=C(/C=C/c1ccccc1Cl)N1CCC(c2nc3ccccc3o2)CC1,.,-,-,.,.,-,
COc1ccccc1-n1c(-c2ccccc2)c[n+]2c1CCc1ccccc1-2,-,?,-,-,-,3.66µM,FLuc counter 3=-;A549 tox-2=-;ARE-Fluc inh=8.2µM
Cc1ccc2c(c1)P(=O)(O)c1cc(C)ccc1O2,-,-,-,.,-,-,
COc1ccc(N2CCN(C(=O)CSc3c4c(nc5ccc(Cl)cc35)CCCC4)CC2)cc1,.,-,?,.,.,?,
O=C(Nc1ccccc1)c1ccc(S(=O)(=O)N2CCOCC2)cc1,.,-,-,-,-,?,
CC(=O)c1c(C)[nH]c(C(=O)OCC(=O)Nc2ccc(Cl)c(S(=O)(=O)N(C)C)c2)c1C,-,-,-,-,-,9.2µM,FLuc counter 3=-;A549 tox-2=-;ARE-Fluc inh=9.2µM
CCOc1ccc(CNC(=O)C2CCN(c3nc4ccccc4nc3C(F)(F)F)CC2)cc1OC,.,-,-,.,.,-,
COc1cccc(NC(=O)Nc2ccc3c(c2)CCC3)c1,-,-,-,-,-,?,
Cc1ccc(C(=O)c2cn(Cc3ccc(F)cc3)c3nc(C)ccc3c2=O)cc1,.,-,-,.,.,?,
O=C(CSc1c2c(nc3ccc(Cl)cc13)CCCC2)N1CCN(c2cccc(Cl)c2)CC1,.,-,-,.,.,9.2µM,FLuc counter 3=-;A549 tox-2=?;ARE-Fluc inh=?
Cc1ccc(S(=O)(=O)N2CCN(c3ncnc4sccc34)CC2)cc1,-,-,-,-,-,7.3µM,FLuc counter 3=-;A549 tox-2=-;ARE-Fluc inh=8.2µM
COc1cc(OC)c(/C=C/c2cc3ccccc3c[n+]2C)c(OC)c1,.,.,.,.,.,.,FLuc counter 3=-;A549 tox-2=?;ARE-Fluc inh=4.6µM
O=C(NCc1n[nH]c(=S)n1-c1ccccc1Cl)c1ccc(S(=O)(=O)N2CCCCC2)cc1,-,-,-,-,-,-,
Cc1ccc(C)c(NC(=S)NC(NC(=O)/C=C/c2ccccc2)C(Cl)(Cl)Cl)c1 (stereo not given),-,-,-,-,-,8.2µM,FLuc counter 3=-;A549 tox-2=?;ARE-Fluc inh=0.366µM
Cc1ccc2c(c1)N(S(=O)(=O)c1cc(-c3onc(C)c3C)ccc1C)CCO2,-,-,-,-,-,8.2µM,FLuc counter 3=-;A549 tox-2=-;ARE-Fluc inh=?
CC(C)CNc1nc(N)c([N+](=O)[O-])c(N2CCCCCC2)n1,-,-,-,-,-,9.2µM,FLuc counter 3=-;A549 tox-2=-;ARE-Fluc inh=8.2µM
CCCNc1nc2c(c(=O)n(C)c(=O)n2C)n1CC(O)COc1ccccc1 (stereo not given),.,-,-,.,.,-,
Cc1nc(Nc2ccccc2F)c2oc3ccccc3c2n1,-,-,3.2µM,-,-49,?,
CCOC(=O)c1cc(-c2ccc(C)cc2)n(CCC(=O)Nc2cc(Cl)ccc2C)c1C,.,-,-,.,.,-,
CCCOC(=O)/C(=C\C=C\c1ccco1)NC(=O)c1ccccc1,-,-,13µM,-,-,?,
N#Cc1nc(Nc2cccc([N+](=O)[O-])c2)nc(NC2CCCC2)n1,.,-,.,.,.,-,
SMILES,TCR activator,A549 tox-1,Nrf2 ARE act,A-T KAP1 phos,CCT modulator,Nrf2 block,others
Nc1c(C(=O)Nc2ccc(F)cc2)sc2nc(-c3ccco3)ccc12,-,-,?,-,-,-,
O=C(CCCN1C(=O)/C(=C/c2ccccc2Cl)SC1=S)NCCCN1CCOCC1,-,?,-,-,-,15µM,
COc1ccc(CNC(=O)c2cc3c(=O)n(Cc4cccs4)ccc3nc2C)cc1,.,-,-,.,.,?,
Cc1cccc(OCC(=O)Nc2ccc(C(=O)NCc3cccnc3)cc2)c1,.,.,.,-,.,.,
CC(C)(C)c1ccc(-c2nc3cc(NC(=O)c4cccc(Br)c4)ccc3o2)cc1,.,-,-,.,.,?,
COc1ccc(-n2cc(C(=O)NCCc3ccc(C)cc3)c3ccccc3c2=O)cc1,.,-,-,.,.,18.4µM,
COc1cc2c(cc1OC)-c1cc(Nc3ccc(N(C)C)cc3)nc(=O)n1CC2,-,-,-,-,-,?,
COc1ccccc1N1CCN(C(=O)C2CCCN(S(=O)(=O)c3ccc4c(c3)CCCN4C(C)=O)C2)CC1 (stereo not given),-,-,-,-,-,9.2µM,FLuc counter 3=-;A549 tox-2=-;ARE-Fluc inh=9.2µM
O=C(NC(NC(=S)Nc1c(Cl)cc(Cl)cc1Cl)C(Cl)(Cl)Cl)OCc1ccccc1 (stereo not given),-,?,-,-,-,2.9µM,FLuc counter 3=-;A549 tox-2=?;ARE-Fluc inh=23µM
CC(C)c1ccc(-n2c(-c3ccccc3)c[n+]3c2CCc2ccccc2-3)cc1,-,10.3µM,-,-,-,2.06µM,FLuc counter 3=-;A549 tox-2=?;ARE-Fluc inh=2.59µM
Cc1ccccc1OCC(=O)Nc1nnc(SCc2cc(=O)n3cccc(C)c3n2)s1,.,-,-,.,.,.,
CC(=NNc1nc2ccccc2o1)c1cc2ccccc2cn1,-,10µM,-,.,-,?,
COc1ccc(NC(=O)Cn2c(=O)cnc3ccccc32)cc1S(=O)(=O)N1CCCCC1,-,-,-,-,-,-,
O=S(=O)(c1ccc2c(c1)OCCO2)N1CCC(c2nc3ccccc3s2)CC1,.,-[1.84 µM],-,-,-,3.3µM,FLuc counter 3=-;A549 tox-2=-;ARE-Fluc inh=-
CC(Oc1ccc(Cl)cc1Cl)C(=O)Nc1ccc2oc(-c3ccncc3)nc2c1 (stereo not given),.,?,-,-,-,4.61µM,FLuc counter 3=-;A549 tox-2=-;ARE-Fluc inh=8.2µM
CC(C)n1cc(/C=C/c2cc[n+](C)cc2)c2ccccc21,-,?,-[9.22 µM],-,-,2.3µM,FLuc counter 3=-;A549 tox-2=?;ARE-Fluc inh=6.5µM
CCc1ccccc1N1CC(C(=O)Nc2nccs2)CC1=O (stereo not given),-,-,-,-,-,-,
Nc1ccc(N2CCCCC2)c(S(=O)(=O)Nc2ccccc2Cl)c1,-,-,-,-,-,-,
CCOc1ccc(CCNC(=O)C2CCCN(c3ncnc4c3nc3n4CCCCC3)C2)cc1 (stereo not given),-,-,-,-,-,?,
Cc1ccc2c(C(=O)CN3CCN(c4ccccc4)CC3)c(C)[nH]c2c1,-,-,-,-,-,.,
O[C@@H]1[C@@H](O)C=C2CCN3Cc4cc5c(cc4[C@H]1C23)OCO5 (stereo not given in full),-,?,-,-,-,6.5µM,FLuc counter 3=-;A549 tox-2=?;ARE-Fluc inh=7.3µM
CCN(CC)S(=O)(=O)c1ccc2oc(C(=O)Nc3ccc(OC)cc3OC)c(C)c2c1,-,-,-,-,-,3.66µM,FLuc counter 3=-;A549 tox-2=-;ARE-Fluc inh=14.6µM
